The values below come from PubChem BioAssay (Tox21).

Results filed as inconclusive are left out. Values without a mark were called inactive. The source made the active and inactive calls. Unless noted, calls come from the whole dose curve; as a rule, active = well fitted curve in the direction sought with a large enough effect in the repeat runs; inconclusive = weak or mixed curves; inactive = no such curve, though single readings can be large; an effect the other way counts as inactive or inconclusive.

A short description of test [1]: qHTS assay to identify small molecule antagonists of the vitamin D receptor (VDR) signaling pathway - cell viability counter screen (AID 743225). Note: nearly all actives have a fitted effect of over 50% in size. Summed up:
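Cells (VDR-UAS-bla HEK 293T) are plated, rested 4 h at 37C, dosed with compound and 3 nM final 1-alpha,25-dihydroxy vitamin D3, and incubated 16 h. Viability is taken from CellTiter-Glo luminescence in the reporter wells.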
(Quantitative high-throughput screening tests each substance at several concentrations.)

Test [2] in a line: qHTS assay to identify small molecule agonists of the NFkB signaling pathway - cell viability counter screen (AID 1159515; calls by dose curve; note: series mostly up to about 61 µM; nearly all actives have a fitted effect of over 55% in size). Summed up:
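NFkB-bla ME-180 cells, 2,000/well, plated overnight at 37 C; compound added for 5 hr at 37 C. Viability read in the same wells as the bla reporter, by CellTiter-Glo luminescence after 30 min at room temperature.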

Test [3] can be described thus: qHTS assay to identify small molecule agonists of the endoplasmic reticulum stress response signaling pathway (AID 1159516; active = well fitted activation curve with a large enough effect in the signal ratio in the repeat runs, not every such curve was filed as active; the % refers to the signal ratio). In short, it runs like this:
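CellSensor ESRE-bla HeLa cells, 1,500 per well, plated overnight, then exposed to compounds for 5 hr at 37 C. Beta-lactamase reporter read with LiveBLAzer B/G FRET substrate after 2 hr at room temperature, 405 nm excitation, 460 and 530 nm emission.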

Test [4] can be described thus: qHTS assay to identify small molecule agonists of the endoplasmic reticulum stress response signaling pathway - cell viability counter screen (AID 1159517; calls by dose curve;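 note: HeLa cells carrying an ER stress response element beta-lactamase reporter; series mostly up to about 61 µM; nearly all actives have a fitted effect of over 50% in size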). In short, it runs like this:
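ESRE-bla HeLa cells, 1,500 per well, seeded overnight then treated with compounds for 5 hr at 37 C. After the beta-lactamase read, viability in the same wells is measured by CellTiter-Glo luminescence after 30 min at room temperature.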

The nature of test [5]: qHTS assay to identify small molecule antagonists of the retinoid-related orphan receptor gamma (ROR-gamma) signaling pathway - cell viability counter screen (AID 1159520). Note: nearly all actives have a fitted effect of over 50% in size. In short, it runs like this:
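Tet-on ROR gamma CHO cells were given compounds for 2 hr, then doxycycline hyclate at 1 uM final, and incubated 16 hr at 37 C. Viability was measured as ATP content by CellTiter-Glo luminescence.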

Test [6] addresses Nuclear receptor ROR-gamma (Homo sapiens) (UniProt P51449). The test is described as follows: qHTS assay to identify small molecule antagonists of the retinoid-related orphan receptor gamma (ROR-gamma) signaling pathway (AID 1159521; note: nearly all actives have a fitted effect of over 50% in size; note: potency is the fitted concentration of half-maximal effect). In short, it runs like this: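 RORγ antagonism is scored from reduced reporter luminescence in Tet-on CHO cells. Induction used 1 uM final doxycycline hyclate for 16 h at 37 C, following a 2 h compound exposure.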

The nature of test [7]: qHTS assay to identify small molecule agonists of the AP-1 signaling pathway - cell viability counter screen (AID 1159525; calls by dose curve; note: nearly all actives have a fitted effect of over 55% in size). In short, it runs like this: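 AP-1-bla ME-180 cells in Opti-MEM with 0.5% dialyzed FBS, compound exposure 5 h at 37 C in 15-point titration. Viability read in the same wells as ATP content by CellTiter-Glo luminescence, normalised to tetra-n-octylammonium bromide and DMSO controls.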

Test [8] is described as follows: qHTS assay to identify small molecule agonists of the AP-1 signaling pathway (AID 1159526; calls by dose curve).
The target of test [9] is Retinoic acid receptor RXR-alpha (Homo sapiens) (UniProt P19793). The test is described as follows: qHTS assay to identify small molecule agonists of the RXR signaling pathway (AID 1159527; calls by dose curve; note: nearly all actives have a fitted effect of over 35% in size). Summed up: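 qHTS of the Tox21 10K library in GeneBLAzer RXR-alpha HEK 293T cells carrying a beta-lactamase reporter […]; 16 hr treatment, 9-cis retinoic acid as agonist control, FRET read-out.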
Chain of Retinoic acid receptor RXR-alpha (Homo sapiens) (P19793 whole entry, looked up): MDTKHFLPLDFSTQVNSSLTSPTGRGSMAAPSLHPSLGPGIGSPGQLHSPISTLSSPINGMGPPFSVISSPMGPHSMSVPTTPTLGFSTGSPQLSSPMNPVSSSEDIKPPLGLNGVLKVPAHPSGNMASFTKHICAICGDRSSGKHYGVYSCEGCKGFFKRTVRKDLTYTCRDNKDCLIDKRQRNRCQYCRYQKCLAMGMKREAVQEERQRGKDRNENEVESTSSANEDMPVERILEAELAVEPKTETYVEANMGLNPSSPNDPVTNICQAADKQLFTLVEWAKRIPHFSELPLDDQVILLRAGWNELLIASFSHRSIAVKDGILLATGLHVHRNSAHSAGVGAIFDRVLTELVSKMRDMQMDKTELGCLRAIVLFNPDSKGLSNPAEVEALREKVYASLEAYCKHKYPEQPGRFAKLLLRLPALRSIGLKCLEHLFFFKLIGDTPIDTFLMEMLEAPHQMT

A short description of test [10]: qHTS assay to identify small molecule agonists of the RXR signaling pathway - cell viability counter screen (AID 1159529). In short, it runs like this:
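Cell viability is measured by CellTiter-Glo luminescence, 30 min at room temperature, in wells already read for beta-lactamase. Engineered HEK 293T cells (RXR-alpha-UAS-bla) are dosed 16 hr at 37 C. Tetraoctyl ammonium bromide serves as positive control.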

Test [11] in a line: qHTS assay to identify small molecule antagonists of the retinoid acid receptor (RAR) signaling pathway - cell viability counter screen (AID 1159551). Note: nearly all actives have a fitted effect of over 35% in size. Summed up:
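C3RL4 RARE-luciferase cells, 1,000/well, incubated overnight, then dosed with compound plus 1 uM retinol (final). After 6 hr at 37 C, viability read by CellTiter-Glo ATP luminescence following 30 min at room temperature.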

Test [12] can be described thus: qHTS assay to identify small molecule antagonists of the retinoic acid receptor (RAR) signaling pathway (AID 1159552; note: nearly all actives have a fitted effect of over 50% in size). Summed up:
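Quantitative HTS in C3RL4 RARE-luciferase reporter cells. Compounds were added with 1 uM (final) retinol; luminescence was read after 6 hr.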

The nature of test [13]: qHTS assay to identify small molecule antagonists of the estrogen related receptor (ERR) signaling pathway from Tox21 library - cell viability counter screen (AID 1224834). Note: nearly all actives have a fitted effect of over 30% in size. Summed up: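 ERR reporter cells, 2,000 per well, rested 6 h, then exposed to compound in DMSO for 17.5 hours at 37 C. Viability read as fluorescence after 30 min with CellTiter-Fluor.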
The nature of test [14]: qHTS assay to identify small molecule agonists of the retinoic acid receptor (RAR) signaling pathway (AID 1159553). In short, it runs like this:
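C3RL4 RARE-luciferase cells were seeded at 1,000/well and grown overnight at 37 C, then exposed to compounds for 6 hr at 37 C, 5% CO2. Luciferase reagent was added and luminescence was read after 30 min at room temperature.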

A short description of test [15]: qHTS assay to identify small molecule antagonists of the estrogen related receptor (ERR) signaling pathway - cell viability counter screen (AID 1224818). Note: series mostly up to about 46 µM. Summed up: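 ERR cells, 2,000 per well, compound added after 6 h and incubated 17.5 h at 37 C. Viability read by CellTiter-Fluor fluorescence after a further 30 min at 37 C.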
Test [16] is described as follows: qHTS assay to identify small molecule antagonists of the estrogen related receptor (ERR) signaling pathway (AID 1224819). Summed up:
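ERR reporter cell line (NTP) plated at 2,000 cells/well, settled 6 h at 37C/5% CO2, then exposed to LOPAC compounds for 18 h at 37C. One-Glo luciferase luminescence read after 30 min at room temperature.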

A short description of test [17]: qHTS assay to identify small molecule agonists of the estrogen related receptor (ERR) signaling pathway (AID 1224820). In short, it runs like this: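 ERR reporter cell line (from NTP), 2,000 cells/well, incubated 6 h before compound addition, then 18 h at 37 C. Luminescence measured 30 min after One-Glo reagent at room temperature.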
The subject of test [18] is estrogen-related receptor alpha (ERRalpha) with PGC-1alpha coactivator, human. The test is described as follows: qHTS assay to identify small molecule antagonists of the estrogen related receptor signaling pathway with the pleiotropic PPARgamma coactivator (PGC) (AID 1224821; calls by dose curve). Summed up:
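PGC/ERR reporter cell line, plated 6 h before compound addition, then exposed 18 h at 37 °C. Luciferase activity read by luminescence 30 min after One-Glo addition; decrease indicates antagonism.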

The nature of test [19]: qHTS assay to identify small molecule antagonists of the estrogen related receptor signaling pathway with the pleiotropic PPARgamma coactivator (PGC) cell viability counter screen (AID 1224822; note: series mostly up to about 46 µM). In short, it runs like this:
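PGC/ERR cells rested 6 h, then compound-treated 17.5 h at 37 C. CellTiter-Fluor added for 30 min at 37 C, viability measured by fluorescence intensity.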

A short description of test [20]: qHTS assay to identify small molecule agonists of the estrogen related receptor signaling pathway with the pleiotropic PPARgamma coactivator (PGC) (AID 1224823). Summed up:
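PGC/ERR reporter cells seeded 6 h, then exposed to compounds (23 nL in DMSO) for 18 h at 37 C. One-Glo luciferase luminescence read after 30 min at room temperature.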

As to `CC(C)(C)OC(=O)c1cccc(N)c1`, the result in [1], in test [2], in test [3], in test [4], in test [5] and in test [7] was inactive. The call in test [8] and in test [11] was inactive. Further, the Potency entry in [6], in [9], in [10], in [12] and in [13] was “inactive” throughout.
Take `CNC(=O)Nc1ccc(Cl)c(Cl)c1`: the compound was classed as inactive in test [2], in test [3], in test [4], in [5], in [7] and in [8]. In test [11], the result was inactive. Also, the Potency result in test [6], in test [9], in test [10], in test [12] and in [13] was “inactive” throughout.
On to `COc1cc2c(cc1OC)-c1cc3ccc(OC)c(OC)c3c[n+]1CC2`, for which the compound was classed as inactive in test [2], in test [3], in test [4], in [5], in [7] and in [8]. Moreover, in [11], the compound was classed as inactive. Also, the Potency result in [6], in test [9] and in [10] was “inactive” in each case.
As to `CO[C@@]1(NC(=O)C(C(=O)O)c2ccc(O)cc2)C(=O)N2C(C(=O)O)=C(CSc3nnnn3C)CO[C@@H]21` (some centres not stated), the outcome in [1], in test [2], in test [3], in [4], in test [5] and in [7] was inactive. Also, the call in [8] and in test [11] was inactive. The Potency entry in test [6], in [9], in test [10], in test [12], in test [14] and in test [13] was “inactive” in each case.
In the case of `Nc1ccn([C@@H]2O[C@H](CO)[C@@H](O)[C@@H]2O)c(=O)n1`, the result in test [2], in test [3], in [4], in test [5], in test [7] and in test [8] was inactive. Moreover, the call in test [11], in [15], in [16], in test [17], in [18] and in test [19] was inactive. In test [20], the result was inactive. The Potency in test [6] was 8.63 µM (active). Also, the Potency result in test [9], in [10] and in [14] was “inactive” in each case.
Turning to `CCNS(=O)(=O)c1ccc(C)cc1`, the outcome in test [1], in test [2], in test [3], in test [4], in test [5] and in test [7] was inactive. Moreover, the result in test [8] and in test [11] was inactive. For the same compound, the Potency entry in test [6], in [9], in [10], in [12], in test [14] and in test [13] was “inactive” each time.
On to `C[C@H]1[C@H](NC(=O)/C(=N/OC(C)(C)C(=O)O)c2csc(N)n2)C(=O)N1S(=O)(=O)O` (stereo in doubt), for which the compound was classed as inactive in test [2], in [3], in [4], in test [5], in test [7] and in test [8]. The compound was classed as inactive in test [11]. Besides, the Potency entry in [6], in test [9], in test [10], in [12], in test [14] and in test [13] was “inactive” throughout.
For `CC1OC1C1CCC2(C)OC2C1` (configuration not stated), the result in test [1], in [2], in [3], in test [4], in [5] and in [7] was inactive. Further, the call in test [8] and in test [11] was inactive. The Potency result in [6], in test [9], in test [10] and in test [12] was “inactive” throughout.
In the case of `Cc1ccccc1N=C(N)N=C(N)N`, the outcome in [2], in test [3], in test [4], in [5], in [7] and in [8] was inactive. The result in test [11] was inactive. Also, the Potency entry in test [6], in [9], in test [10], in test [12] and in test [13] was “inactive” in each case.
